Sampled rows, rich in hits. Any-hit rate of the full collection: about 8.6%.
MARV entry inh = qHTS for Inhibitors of binding or entry into cells for Marburg Virus | Potency, µM (series often up to 49.2 µM), without a hit: at the top dose activity change, negative = inhibition, hits mostly inhibitors | hit rate 6.5% among 18,000 | Marburg virus pseudotype entry/binding inhibition, cell-based
Lassa entry = qHTS for Inhibitors of binding or entry into cells for Lassa Virus | hit rate 4.1% among 18,000 | Potency, µM (highest dose often 49.2 µM), without a hit: at the highest dose activity change, negative = inhibition, most hits filed as inhibitors | Lassa virus pseudotyped entry inhibition, cell-based qHTS
* = called active by the depositor; ? = inconclusive; nt = no result shown; ! = not active in a repeat; [ ] = remark or other dose. Calls come from the whole dose curve; tested in HEK293 cells. % is set by controls: 0 for no effect and ±100 for the full control effect; potency is the fitted concentration of half-maximal effect.

SMILES | MARV entry inh | Lassa entry
O[C@H]1CN(Cc2cccs2)[C@@H](c2ccccc2)C[C@H]1n1cc(C2CC2)nn1 | -17.9% | 6.9%
CC[C@H](C(=O)[C@H](C)[C@H](O)[C@H](C)CCc1ccc(C)c(O)c1C(=O)O)[C@H]1O[C@](CC)([C@@H]2CC[C@@](O)(CC)[C@H](C)O2)C[C@H]1C | 2.82µM* | ?
CSc1ccc2c(c1)N(CC[C@H]1CCCCN1C)c1ccccc1S2 | 7.94µM* | ?
CC[C@@]1(O)C(=O)OCc2c1cc1n(c2=O)Cc2cc3cc(O)ccc3nc2-1 | ? | 0.112µM*
NS(=O)(=O)c1ccc(N=Nc2c(O)[nH]c3ccc(C(=O)NCCCn4ccnc4)cc23)cc1 | -12.3% | ?
CS(=O)(=O)Nc1ccccn1 | 28.9% | 11.4%
CC(C)=CCCC(C)=CCON=C1C[C@@H](O)[C@@H](O)[C@@H]2[C@H]3C(=O)N(Cc4ccc5c(c4)OCO5)C(=O)[C@@H]3CC[C@@H]12 | -43.7%[8.59 µM] | nt
COc1ccc(CNc2cc(-c3ccccc3CN(C)C)ncn2)c(OC)c1 | 10µM* | 0.6%
C[C@@H]1C(c2ccccc2)=CC(=O)c2nc3ccccc3cc2[C@@H]1C(=O)N1CCCC1 | -10.4%[8.59 µM] | -2.8%[8.59 µM]
CCOC(=O)C1OC1C(=O)NC(CC(C)C)C(=O)NCCC(C)C (centres undefined) | 3.55µM* | -3.4%
CC[C@H]1OC(=O)C[C@@H](O)[C@H](C)[C@@H](O[C@@H]2O[C@H](C)[C@@H](O)[C@H](N(C)C)[C@H]2O)[C@@H](CCN2C[C@H](C)C[C@H](C)C2)C[C@@H](C)C(=O)/C=C/C(C)=C/[C@@H]1CO[C@@H]1O[C@H](C)[C@@H](O)[C@@H](OC)[C@H]1OC | ? | -5.7%
COc1cc(=O)n2c(c1C(=O)N(C)Cc1cscn1)CCN(C(=O)c1ccc(C)c(C)c1)CC2 | -0.1% | -6.7%
COc1ccc([C@H]2C[C@H](n3cc(C4CC4)nn3)[C@@H](O)CN2C(=O)c2cccs2)cc1 | 1.2% | -6.8%
COC(=O)[C@@H]1CC[C@H](C)[C@@H](c2ccc(C)cc2)N1C(=O)c1ccc(C=NOC[C@H]2O[C@H](c3ccccc3)C=C[C@H]2Oc2ccc(OC)cc2)cc1 | -6.6%[8.59 µM] | -22.2%[8.59 µM]
CCOC(=O)CN1C(=O)NC(c2cccc(C(F)(F)F)c2)C(C(C)=O)=C1C (centres undefined) | 31.1%[8.59 µM] | 6.5%[8.59 µM]
O[C@H](CC#CCOc1ccccc1)COCc1ccccc1 | 70.6%[8.59 µM] | 22.3%[8.59 µM]
CCN(CC)CCOc1ccccc1OC | -4.7% | -3.8%
COc1ccc2[nH]c(C(=O)c3ccccc3)cc2c1 | 3.16µM* | -8.9%
CC(=O)OC[C@]12C[C@H](OC(=O)CC(C)C)C(C)=C[C@H]1O[C@H]1[C@H](O)[C@@H](OC(C)=O)[C@@]2(C)[C@]12CO2 | 8.91µM* | 0.178µM*
CC(C)C[C@@H]1NC(=O)[C@H](CCCN)NC(=O)[C@H](C(C)C)NC(=O)[C@@H]2CCCN2C(=O)[C@@H](Cc2ccccc2)NC(=O)[C@H](CC(C)C)NC(=O)[C@H](CCCN)NC(=O)[C@H](C(C)C)NC(=O)[C@@H]2CCCN2C(=O)[C@@H](Cc2ccccc2)NC1=O | ? | 31.6µM*
COc1ccc2c(c1)-c1nc(-n3ncc(C(=O)NCC4CCCN(C)C4)c3C3CC3)ncc1CC2 (centres undefined) | ? | 0.2%
CCCCCC(=O)N1C[C@H](n2cc(-c3ccc(F)cc3)nn2)[C@@H](O)C[C@H]1c1ccc(OC)cc1 | ? | -29.9%
Cc1cc2nc3ccc(=[N+](C)C)cc-3sc2cc1N | 12.6µM* | 22.4µM*
OCc1ccc(-c2nc(-c3ccc4c(c3)OCO4)c(-c3ccccn3)[nH]2)cc1 | ? | -25.4%
Nc1c2ccccc2nc2ccccc12 (tested in a mixture with another compound) | 7.08µM* | -7.3%
SMILES | MARV entry inh | Lassa entry
COC[C@H]([C@@H](O)[C@@H](O)C(=O)NCC[C@@H](C)c1nc(/C=C/C[C@H]2OC3(C[C@H](O)[C@H]2C)OC([C@@H](C[C@@H](O)[C@@H](C)[C@@H](O)[C@@H](C)/C=C(C)/C(C)=C/C=C/C(C)=C\C#N)OC)[C@@H](OP(=O)(O)O)C3(C)C)co1)N(C)C (some centres undefined) | 0.112µM* | 70.8µM*
CC1(C)CC(=O)C2=C(C1)O[C@@]1(CCCCN3C(=O)c4ccccc4C3=O)Cc3cc(C#N)ccc3[C@H]2O1 | ? | -5.3%[8.59 µM]
COc1cc(OC)c2ccc(=O)oc2c1C(CCN1CCOCC1)c1ccc2c(c1)OCO2 (centres undefined) | ? | -26.4%
CC1(C)CC(=O)C2=C(C1)O[C@@]1(CCCCN3C(=O)c4ccccc4C3=O)Cc3c(ccc4ccccc34)[C@H]2O1 | -26.8%[8.59 µM] | -4.0%[8.59 µM]
CCCCCCN1C[C@@H](O)[C@H](n2cc(-c3ccc(F)cc3)nn2)C[C@H]1c1ccc(C)cc1 | ? | -27.4%
C/C1=C2N=C(/C=C3N=C(/C(C)=C4\[N-][C@@](C)([C@@H]5N=C1[C@](C)(CCC(=O)NCC(C)OP(=O)(O)O[C@H]1[C@@H](O)[C@@H](n6cnc7cc(C)c(C)cc76)O[C@@H]1CO)[C@H]5CC(N)=O)[C@@](C)(CC(N)=O)[C@@H]4CCC(N)=O)[C@@](C)(CC(N)=O)[C@@H]\3CCC(N)=O)C(C)(C)[C@@H]/2CCC(N)=O.CC(=O)O.[Co] (some centres undefined) | 2.82µM* | 3.16µM*
CCN1\C(=C/C=C/C=C/c2sc3ccccc3[n+]2CC)Sc2ccccc21 | 7.08µM* | 11.2µM*
C[C@@H](ON=C1[C@H]2CCn3c(=O)n(-c4ccccc4)c(=O)n3[C@@H]2[C@H](O)[C@@H]2O[C@H]12)c1cn([C@@H]2COC[C@@H]2O)nn1 | 35.5%[8.59 µM] | -18.6%[8.59 µM]
O=C(/C=C\c1ccc(O)c(O)c1)O[C@@H](Cc1ccc(O)c(O)c1)C(=O)O | ? | -16.4%
CNC(=O)c1cc(Oc2ccc(NC(=O)Nc3ccc(Cl)c(C(F)(F)F)c3)cc2)ccn1 | 12.6µM* | 7.94µM*
C#CCCCON=C1C[C@@H](O)[C@@H](O)[C@@H]2[C@H]3C(=O)N(C(C)(C)C)C(=O)[C@@H]3CC[C@H]12 | 11.8%[8.59 µM] | 3.6%[8.59 µM]
CCOC(=O)[C@@]1([C@@H](NC(=O)OC)c2ccccc2)CCCC1=O | 12.0%[8.59 µM] | -1.8%[8.59 µM]
O=C1Nc2ccccc2[C@@]12O[C@H](COc1ccccc1)CC1=C2CCC1 | 9.8%[8.59 µM] | 12.2%[8.59 µM]
CN1C2CCC1CC(OC(c1ccccc1)c1ccc(Cl)cc1)C2 (centres undefined) | 3.98µM* | 11.2µM*
COc1ccc2c(c1)CO[C@H]([C@H](O)CO)[C@H]2C=CC#Cc1ccc(C(C)(C)C)cc1 | -9.0%[8.59 µM] | -13.7%[8.59 µM]
CCON=O | -18.5% | 10µM*
CN1CCN(c2cc3c(cc2F)c(=O)c(C(=O)O)cn3-c2ccc(F)cc2)CC1 | 8.3% | 12.9%
C[C@H]1CN(CCc2ccccc2)C(=O)[C@H]1CC(=O)Nc1ccccc1 | -14.8% | 6.4%

Source: PubChem (National Center for Advancing Translational Sciences (NCATS))
